Sm TGR block: inhibitors of Schistosoma mansoni thioredoxin glutathione reductase. Q962Y6. purified TGR, DTNB reduction, TNB absorbance 405 nm. Potency, µM (titrated, usually from 114 µM), without a hit: at the highest dose activity change, negative = inhibition, actives largely listed as inhibitors. 360,000 tested, 3% active; note: % is set by controls: 0 for no effect and ±100 for the full control effect; nearly all actives have a fitted effect of over 60% in size
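Kinetic colorimetric format: TGR-catalysed, NADPH-driven DTNB reduction monitored via TNB absorbance. Enzyme dispensed at 20 nM; compound exposure 15 min at room temperature before reaction start.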
Giardia FBPA inh: blocks Giardia fructose-bisphosphate aldolase activity; A8B2U2; purified Giardia FBPA; Potency, µM (series often up to 59.6 µM), for inactives: at the highest dose activity, negative = inhibition, actives largely listed as inhibitors; 290,000 tested, 0.71% active; note: % is set by controls: 0 for no effect and ±100 for the full control effect; nearly all actives have a fitted effect of over 55% in size
Target sequence (A8B2U2 whole entry, looked up): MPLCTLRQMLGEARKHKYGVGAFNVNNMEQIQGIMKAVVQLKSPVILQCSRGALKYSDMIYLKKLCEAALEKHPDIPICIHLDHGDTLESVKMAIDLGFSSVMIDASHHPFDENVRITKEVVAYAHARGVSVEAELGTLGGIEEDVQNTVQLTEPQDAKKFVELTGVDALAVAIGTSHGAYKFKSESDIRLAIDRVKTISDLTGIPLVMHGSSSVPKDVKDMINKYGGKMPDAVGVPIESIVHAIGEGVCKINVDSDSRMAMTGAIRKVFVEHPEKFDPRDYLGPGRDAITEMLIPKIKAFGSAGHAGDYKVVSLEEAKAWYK
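Giardia FBPA (40 nM reagent) was preincubated 10 min at RT with compound (up to 57.5 uM final), then substrate plus GAPDH/TPI/NAD/arsenate coupling system with diaphorase/resazurin was added; resorufin fluorescence (525/598 nm) was read after 20 min.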
NS1 function inh: blocks influenza NS1 protein function | Potency, µM (series often up to 46.1 µM), inactives show at the top dose activity, positive = more growth | 270,000 tested, 0.4% active | AID 2326; calls by dose curve; note: actives are rising curves; nearly all actives have a fitted effect of over 50% in size
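Recovery from NS1-induced slow growth read by OD600 in budding yeast switched to galactose assay medium (pH 6.0, -URA) at 1:100 dilution. Compound 23 nl per well; the matching strain lacking NS1 serves as control.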
RE007 growth inh: less growth of the S. pombe RE007 Vpr strain | S. pombe RE007 Vpr strain, BacTiter-Glo ATP luminescence, 24 h | AID 651644 | 360,000 tested, 0.21% active | Potency, µM (highest dose often 92.2 µM), for inactives: at the highest dose activity change, negative = less growth, usual class: inhibitors; active = well fitted falling curve with a large enough effect; inconclusive = small, poorly fitted or top-dose-only effect; inactive = no such curve, though single readings can be large or run the other way; note: % is set by controls: 0 for no effect and ±100 for the full control effect; nearly all actives have a fitted effect of over 50% in size
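Fission yeast strain RE007, carrying one chromosomally integrated HIV-1 vpr copy, was seeded at OD 0.01 in PMG+AL medium with 23 nL pinned compound. After 24 h at 30 °C and 99% humidity, viability was read by BacTiter-Glo luminescence.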
TbPYK inhibitor: T. brucei pyruvate kinase inhibition. Q57TT1. TbPYK enzyme, Kinase-Glo Plus ATP luminescence, 45 min. Potency, µM (highest dose often 76.8 µM), for the others: at the highest dose activity, negative = inhibition, actives largely listed as inhibitors. 410,000 tested, 0.12% active; note: % is set by controls: 0 for no effect and ±100 for the full control effect; nearly all actives have a fitted effect of over 50% in size
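Luminescent Kinase-Glo Plus end-point after 45 min room-temperature reaction of T. brucei pyruvate kinase started with 130 uM ADP (final). Buffer TEA 50 mM pH 7.2 with KCl, MgCl2, BSA, Tween-20; titration-based qHTS with fitted concentration-effect curves.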
LmPK inhibitor: blocks Leishmania mexicana pyruvate kinase activity; Q27686; purified LmPK, Kinase-Glo ATP luminescence, 1 h; Potency, µM (top dose mostly 57.5 µM), inactives show at the highest dose activity change, negative = inhibition, hits mostly inhibitors; 290,000 tested, 0.37% active; AID 1721; note: % is set by controls: 0 for no effect and ±100 for the full control effect
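In 50 mM imidazole pH 7.2 with 7 mM MgCl2, LmPK (0.1 nM) turned over PEP (0.5 mM) and ADP (0.1 mM) for 1 h at room temperature. Luciferase read-out of ATP.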
* hit, by the source's call; ? = inconclusive; . = not tested or not shown. Most compounds without a hit are left out; they make up all but 3.5% or so of the library. Unless noted, calls come from the whole dose curve; as a rule, active = well fitted curve in the direction sought with a large enough effect; inconclusive = small, poorly fitted or top-dose-only effect, or another doubt; inactive = no such curve, though single readings can be large; an effect the other way counts as inactive or inconclusive. Potency is the fitted concentration of half-maximal effect.

SMILES	Sm TGR block	Giardia FBPA inh	NS1 function inh	RE007 growth inh	TbPYK inhibitor	LmPK inhibitor
COc1ccc(-c2noc(CCCC(=O)NCc3ccco3)n2)cc1OC	40µM*	1%	-9%	-10%	0%	4%
CN(Cc1ccco1)C(=O)c1ccc2c(c1)N(Cc1ccccc1F)C(=O)c1ccccc1S2	?	.	.	.	1%	.
CCCCC(=O)NC(N1CCCCC1)C(Cl)(Cl)Cl (stereo not given)	11µM*	-24%	2%	7%	?	1%
CC(C)C(NS(=O)(=O)c1ccc2c(c1)oc(=O)n2C)C(=O)NCCc1ccc(Cl)cc1 (stereo not given)	7%	.	.	.	0%	.
O=C(CN1CCOc2ccccc21)NCc1ccco1	50µM*	-18%	?	-2%	-2%	10%
C#CC(C)(CC)NC(=O)c1cc2c(n(-c3ccc(Cl)cc3)c1=O)CC(C)(C)CC2=O (stereo not given)	1%	.	.	.	0%	.
CCN1CCN(C2=C(NS(=O)(=O)c3ccc(NC(C)=O)cc3)C(=O)c3ccccc3C2=O)CC1	?	.	-10%	-17%	-7%	-8%
CCOc1ccc(CCNC(=O)c2cc3c(-c4ccccc4F)nn(C)c3s2)cc1OCC	-1%	.	.	.	2%	.
COc1cc(C(C(=O)NC2CCCC2)N(CCO)C(=O)Cn2nnc(-c3ccc(C)o3)n2)ccc1O (stereo not given)	45µM*	4%	1%	5%	-2%	-1%
Cc1ccc(CNC(=O)CCc2c(C)c3cc4c(C)coc4cc3oc2=O)cc1	-3%	.	.	.	-2%	.
CN1C(=O)C(=Cc2coc3ccccc3c2=O)C(=O)N(C)C1=O	10µM*	-2%	-32%	-29%	?	0%
COc1ccc(C(C)=O)cc1CSc1nnc(C)s1	45µM*	8%	-82%	1%	1%	-4%
COc1ccccc1CNC(=O)c1ccc(CS(=O)Cc2cccc(Cl)c2)o1 (stereo not given)	22µM*	.	-7%	-8%	3%	6%
COc1ccc(CCNC(=S)NC(=O)c2cccc(Cl)c2)cc1OC	0%	-18%	2%	9%	4%	-3%
CCSc1ncc(Cl)c(C(=O)Nc2ccc(S(=O)(=O)N3CCCCC3)cc2)n1	16%	.	.	.	-1%	.
Cc1cccc(OCC(=O)Nc2ccc(N3CCCC3)cc2)c1C	32µM*	-15%	18%	-5%	0%	1%
CCCC(=O)Nc1ccc2nc(SCc3ccc(C)cc3)sc2c1	2%	.	.	.	-5%	.
C[N+]1(C)CCO[C@](O)(c2ccccc2)C1	.	.	-7%	.	.	.
COc1cccc(OCCn2ccnc2)c1	1%	-3%	-8%	1%	2%	0%
C/C(=N/OC(=O)c1ccc(C)cc1)c1cccs1	-1%	-2%	-59%	?	?	10µM*
CC1CN(C(C)C(=O)NNC(=O)c2ccc(F)cc2)CC(C)O1 (stereo not given)	.	.	.	-13%	-4%	.
c1ccc(OCCn2c(-c3ccco3)nc3ccccc32)cc1	8.9µM*	-8%	-86%	20%	?	-6%
CCc1[nH]nc2c1C(Cc1ccccc1)C(C#N)=C(N)O2 (stereo not given)	?	-1%	-1%	8%	1%	8%
Cc1cc(-c2nnc3n2N=C(c2ccccc2)CS3)n[nH]1	-2%	-9%	1%	-11%	-5%	-5%
O=C(O)CCn1nnc(-c2cccs2)n1	31%	.	-14%	-2%	-7%	0%
COc1ccc(OC)c(CNC(=O)CCc2c(C)nc3c(c2C)c(=O)n(C)c(=O)n3C)c1	-3%	.	.	.	0%	.
CCN1CCN(C(c2ccc(Cl)cc2)c2c(O)cc(C)n(CCOC)c2=O)CC1 (stereo not given)	4.5µM*	.	.	.	2%	.

Compound activity as filed in PubChem.
